Measured values taken from ChEMBL document CHEMBL1961873, “Compounds: GSK PKIS; Assays: Nanosyn kinase panel” (2012).

Experiments:
[1] = molecular target: T1, Inhibitor of nuclear factor kappa-B kinase subunit epsilon (Homo sapiens) (UniProt Q14164); settings: at 1 µM;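 note: reported values are averaged percent inhibition figures against human IKKε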
T1 sequence (whole entry): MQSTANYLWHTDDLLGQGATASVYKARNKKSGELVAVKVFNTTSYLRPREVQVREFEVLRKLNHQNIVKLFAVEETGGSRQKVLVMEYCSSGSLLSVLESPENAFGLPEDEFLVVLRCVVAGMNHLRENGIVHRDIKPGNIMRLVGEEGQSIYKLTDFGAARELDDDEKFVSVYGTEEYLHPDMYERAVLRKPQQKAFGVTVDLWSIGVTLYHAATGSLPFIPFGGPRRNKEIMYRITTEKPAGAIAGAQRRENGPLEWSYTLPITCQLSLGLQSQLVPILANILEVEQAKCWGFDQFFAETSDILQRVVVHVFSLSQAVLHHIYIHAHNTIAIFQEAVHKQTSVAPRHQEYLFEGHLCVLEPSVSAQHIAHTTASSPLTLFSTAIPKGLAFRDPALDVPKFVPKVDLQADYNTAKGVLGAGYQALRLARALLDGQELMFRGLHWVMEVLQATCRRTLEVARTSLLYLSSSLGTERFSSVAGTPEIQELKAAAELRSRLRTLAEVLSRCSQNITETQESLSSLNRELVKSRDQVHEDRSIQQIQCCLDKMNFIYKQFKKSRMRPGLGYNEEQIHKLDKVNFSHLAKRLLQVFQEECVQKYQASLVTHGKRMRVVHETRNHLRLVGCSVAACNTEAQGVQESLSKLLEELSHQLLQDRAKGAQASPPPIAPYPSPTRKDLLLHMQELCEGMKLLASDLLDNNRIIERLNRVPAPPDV

[2] = molecular target: T2, Serine/threonine-protein kinase Nek1 (Homo sapiens) (UniProt Q96PY6); settings: at 0.1 µM
T2 sequence (whole entry): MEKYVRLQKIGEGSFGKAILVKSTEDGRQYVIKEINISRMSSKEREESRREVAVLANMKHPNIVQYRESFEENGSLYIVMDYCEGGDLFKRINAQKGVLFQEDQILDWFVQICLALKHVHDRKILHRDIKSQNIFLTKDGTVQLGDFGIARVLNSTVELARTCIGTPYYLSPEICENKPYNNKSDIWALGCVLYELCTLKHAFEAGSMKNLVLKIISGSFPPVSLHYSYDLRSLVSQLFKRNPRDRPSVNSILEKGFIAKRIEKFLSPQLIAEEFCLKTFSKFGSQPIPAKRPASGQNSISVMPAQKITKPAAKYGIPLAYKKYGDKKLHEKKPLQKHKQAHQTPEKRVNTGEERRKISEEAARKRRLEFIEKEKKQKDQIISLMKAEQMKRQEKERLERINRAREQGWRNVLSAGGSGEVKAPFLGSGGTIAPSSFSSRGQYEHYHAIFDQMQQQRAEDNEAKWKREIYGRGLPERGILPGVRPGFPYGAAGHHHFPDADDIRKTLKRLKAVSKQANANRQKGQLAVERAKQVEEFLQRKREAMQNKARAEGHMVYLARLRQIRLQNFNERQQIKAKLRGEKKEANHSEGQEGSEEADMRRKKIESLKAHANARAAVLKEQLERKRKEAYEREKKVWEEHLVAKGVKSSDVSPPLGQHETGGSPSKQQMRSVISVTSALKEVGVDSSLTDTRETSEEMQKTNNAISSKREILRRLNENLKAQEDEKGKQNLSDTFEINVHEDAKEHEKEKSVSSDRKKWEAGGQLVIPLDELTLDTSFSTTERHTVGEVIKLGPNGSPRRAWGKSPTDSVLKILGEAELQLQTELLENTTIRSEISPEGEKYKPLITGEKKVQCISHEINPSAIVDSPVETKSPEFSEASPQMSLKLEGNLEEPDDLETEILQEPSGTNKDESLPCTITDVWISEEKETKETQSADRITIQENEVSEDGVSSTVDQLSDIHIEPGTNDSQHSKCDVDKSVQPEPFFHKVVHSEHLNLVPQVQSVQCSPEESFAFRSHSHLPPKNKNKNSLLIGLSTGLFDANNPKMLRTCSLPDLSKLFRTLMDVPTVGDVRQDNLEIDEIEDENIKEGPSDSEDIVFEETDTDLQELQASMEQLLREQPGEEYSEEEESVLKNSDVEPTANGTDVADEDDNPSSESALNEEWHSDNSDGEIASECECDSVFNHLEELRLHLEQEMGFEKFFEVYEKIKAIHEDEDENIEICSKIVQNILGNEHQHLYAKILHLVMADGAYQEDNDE

[3] = molecular target: T2, Serine/threonine-protein kinase Nek1 (Homo sapiens); settings: at 1 µM
[4] = molecular target: T3, Serine/threonine-protein kinase Nek2 (Homo sapiens) (UniProt P51955); settings: at 0.1 µM
T3 sequence (whole entry): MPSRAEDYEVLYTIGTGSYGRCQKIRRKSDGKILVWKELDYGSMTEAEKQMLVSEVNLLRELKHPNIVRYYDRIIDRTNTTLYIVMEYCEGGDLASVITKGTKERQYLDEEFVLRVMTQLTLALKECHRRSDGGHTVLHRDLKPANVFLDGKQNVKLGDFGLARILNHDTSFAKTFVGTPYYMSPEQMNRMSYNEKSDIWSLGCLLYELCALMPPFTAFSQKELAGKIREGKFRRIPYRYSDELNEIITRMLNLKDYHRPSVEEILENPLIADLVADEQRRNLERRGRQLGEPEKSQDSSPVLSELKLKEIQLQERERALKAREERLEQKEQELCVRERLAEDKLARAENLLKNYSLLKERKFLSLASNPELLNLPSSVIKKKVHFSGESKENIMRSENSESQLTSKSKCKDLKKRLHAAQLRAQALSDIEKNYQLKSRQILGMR

[5] = molecular target: T3, Serine/threonine-protein kinase Nek2 (Homo sapiens); settings: at 1 µM
[6] = molecular target: Serine/threonine-protein kinase Nek6 (Homo sapiens) (UniProt Q9HC98); settings: at 0.1 µM
[7] = molecular target: Serine/threonine-protein kinase Nek6 (Homo sapiens) (UniProt Q9HC98); settings: at 1 µM
[8] = molecular target: Serine/threonine-protein kinase Nek7 (Homo sapiens) (UniProt Q8TDX7); settings: at 0.1 µM
[9] = molecular target: Serine/threonine-protein kinase Nek7 (Homo sapiens) (UniProt Q8TDX7); settings: at 1 µM
[10] = molecular target: T4, Serine/threonine-protein kinase Nek9 (Homo sapiens) (UniProt Q8TD19); settings: at 0.1 µM;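 note: reported value is the mean percent inhibition of NEK9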
T4 sequence (whole entry): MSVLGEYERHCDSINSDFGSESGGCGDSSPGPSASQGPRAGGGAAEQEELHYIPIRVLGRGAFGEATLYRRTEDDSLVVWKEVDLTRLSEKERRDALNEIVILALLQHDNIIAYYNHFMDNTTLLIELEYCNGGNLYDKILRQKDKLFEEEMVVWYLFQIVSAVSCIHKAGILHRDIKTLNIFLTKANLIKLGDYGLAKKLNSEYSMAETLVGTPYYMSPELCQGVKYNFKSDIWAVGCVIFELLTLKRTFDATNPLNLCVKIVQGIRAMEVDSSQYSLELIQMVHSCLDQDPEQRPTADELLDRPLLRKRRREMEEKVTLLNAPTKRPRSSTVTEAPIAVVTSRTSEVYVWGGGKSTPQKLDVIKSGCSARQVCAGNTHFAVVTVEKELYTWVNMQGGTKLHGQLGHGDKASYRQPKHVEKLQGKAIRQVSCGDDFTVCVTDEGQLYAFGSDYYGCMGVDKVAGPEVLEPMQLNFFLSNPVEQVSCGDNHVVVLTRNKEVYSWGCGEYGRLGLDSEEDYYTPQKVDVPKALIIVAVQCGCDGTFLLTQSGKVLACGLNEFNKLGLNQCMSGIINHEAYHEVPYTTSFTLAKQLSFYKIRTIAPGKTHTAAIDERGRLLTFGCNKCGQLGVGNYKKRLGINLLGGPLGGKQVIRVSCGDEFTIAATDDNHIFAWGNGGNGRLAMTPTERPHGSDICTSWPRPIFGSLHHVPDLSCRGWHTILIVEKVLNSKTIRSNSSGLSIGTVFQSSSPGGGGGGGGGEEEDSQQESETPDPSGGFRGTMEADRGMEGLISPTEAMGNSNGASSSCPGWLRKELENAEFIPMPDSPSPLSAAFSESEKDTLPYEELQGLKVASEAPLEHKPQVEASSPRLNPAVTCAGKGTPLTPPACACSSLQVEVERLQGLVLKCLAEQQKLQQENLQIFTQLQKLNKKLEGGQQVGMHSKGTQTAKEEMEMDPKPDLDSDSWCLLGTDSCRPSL

Chain of Serine/threonine-protein kinase Nek7 (Homo sapiens) (Q8TDX7 whole entry, looked up): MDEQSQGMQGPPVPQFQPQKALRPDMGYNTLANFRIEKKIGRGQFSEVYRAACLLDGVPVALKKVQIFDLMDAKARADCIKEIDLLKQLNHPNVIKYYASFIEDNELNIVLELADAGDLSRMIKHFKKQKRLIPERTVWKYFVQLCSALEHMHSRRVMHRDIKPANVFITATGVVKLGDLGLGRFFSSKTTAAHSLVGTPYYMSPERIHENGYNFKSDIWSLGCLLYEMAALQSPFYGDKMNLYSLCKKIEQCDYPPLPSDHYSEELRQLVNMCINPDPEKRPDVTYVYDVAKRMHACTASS
Chain of Serine/threonine-protein kinase Nek6 (Homo sapiens) (Q9HC98 whole entry): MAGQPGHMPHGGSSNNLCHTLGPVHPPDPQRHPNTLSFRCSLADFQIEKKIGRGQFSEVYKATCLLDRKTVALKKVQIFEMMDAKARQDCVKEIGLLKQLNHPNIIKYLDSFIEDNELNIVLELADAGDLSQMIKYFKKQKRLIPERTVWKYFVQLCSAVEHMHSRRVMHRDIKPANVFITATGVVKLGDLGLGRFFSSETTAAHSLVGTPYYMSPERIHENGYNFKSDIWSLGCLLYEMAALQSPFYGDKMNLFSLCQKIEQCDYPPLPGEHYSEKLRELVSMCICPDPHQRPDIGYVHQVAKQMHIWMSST

| SMILES | inhibition [1] | inhibition [2] | inhibition [3] | inhibition [4] | inhibition [5] | inhibition [6] | inhibition [7] | inhibition [8] | inhibition [9] | inhibition [10] |
| --- | --- | --- | --- | --- | --- | --- | --- | --- | --- | --- |
| Cc1ccc(C(=O)NC2CCCCC2)cc1-c1ccc(C(=O)NCC2CC2)cc1 | 0.57% | 1.91% | 1.48% | 3.04% | 3.36% | 3.51% | -2.96% | 4.39% | 3.76% | -0.48% |
| COc1ccccc1Nc1ncc(-c2ccccc2)o1 | 7.83% | 3.62% | 3% | 6.46% | 6.16% | 0.52% | 1.67% | 2.39% | 5.45% | 5.2% |
| Cc1nn(C)c2cc(N(C)c3ccnc(Nc4cccc(S(N)(=O)=O)c4)n3)ccc12 | 4.76% | 2.28% | 3.95% | 3.82% | 5.14% | 0.43% | 1.3% | 5.76% | 3.53% | 8.48% |
| CCc1cccc(NC(=O)Nc2ccc(Oc3ccc4nc(NC(=O)OC)[nH]c4c3)cc2)c1 | 3.32% | 0.6% | 1.24% | 1.78% | 1.1% | 0.58% | 3.24% | -1.37% | -2.89% | 3.74% |
| O=C1Nc2ccc(C(=O)c3ccco3)cc2C1=Cc1cc(Cl)c(O)c(Cl)c1 | 52% | 1.66% | 6.79% | 5.56% | 3.76% | -0.24% | 0.61% | 3.27% | 3.97% | 6.51% |
| Cn1cc(C=C2C(=O)Nc3cccnc32)c2ccccc21 |  | 2.09% | 1.05% | 2.65% | 2.9% | 3.82% | -1.86% | 3.8% | 4.49% | 2.88% |
| COC(=O)Nc1nc2cc(Oc3ccc(NC(=O)Nc4cccc(C(=O)O)c4)cc3)ccc2[nH]1 | 3.63% | 0.04% | 2.1% | -0.46% | -6.05% | -0.14% | -0.54% | -2.43% | -0.18% | 3.39% |
| CNC(=O)c1cncc(/C=C/c2c(Cl)cccc2Cl)c1 | 6.17% | 2.78% | 1.83% | 4.53% | 3.38% | 1.11% | 4.76% | 4.23% | 9.84% | 5.43% |
| O=C1NC(=O)C(c2ccccc2Cl)=C1Nc1cccc(O)c1 | 5.16% | 1.26% | 2.01% | 3.03% | 3.05% | 1.73% | -0.89% | 4.66% | 2.35% | 2.76% |
| COc1cc2ncn(-c3cc(OCc4ccccc4Cl)c(C(N)=O)s3)c2cc1OC | 2.71% | 3.45% | 15.5% | 3.49% | 37.3% | 1.95% | -3.5% | 4.31% | 1.21% | 9.22% |
| Cc1cc(O)cc(C)c1/C=C/c1cncc(-c2nn[nH]n2)c1 | 4.14% | 3.13% | 3.26% | 5.36% | 4.88% | 1.26% | 1.3% | 4.96% | 4.04% | 4.65% |
| COc1cc(C)c(NC(=O)CN(C)C)cc1Nc1nc(Nc2cccc(F)c2C(N)=O)c2cc[nH]c2n1 | 5.68% | 1.77% | -0.24% | 3.86% | 3.95% | -0.84% | -0.26% | 4.83% | 9.65% | 7.92% |
| CS(=O)(=O)CCNCc1ccc(-c2ccc3ncnc(Nc4ccc(OCc5ccccc5)c(Cl)c4)c3c2)o1 | -0.15% | 1.25% | 2.81% | 1.61% | 0.43% | 3.37% | -1.04% | 0.02% | 2.5% | -1.85% |
| CN1CCC(C(=O)Nc2n[nH]c3nnc(-c4ccccc4)cc23)CC1 | 6.54% | 2.01% | 4.86% | 5.31% | 4.22% | 2.59% | 0.5% | 5.74% | 4.97% | 12.7% |
| CCn1c(-c2nonc2N)nc2c(C#CC(C)(C)O)nc(CN3CCCC3)cc21 | 30% | 0.5% | 2.97% | -0.01% | 1.09% | 1.01% | -0.68% | 2.37% | 0.41% | -0.93% |
| COc1ccc(-c2coc3ncnc(N)c23)cc1 | 4.6% | 2.17% | 2.92% | 4.88% | 4.8% | 1.43% | 2.31% | 6.65% | 4.79% | 6.76% |
| [O-][S+]1CCN(Cc2ccc(-c3ccc4ncnc(Nc5ccc(OCc6ccccc6)c(F)c5)c4c3)o2)CC1 | 1.45% | 1.95% | 2.41% | 3.45% | 3.23% | 1.87% | -0.69% | 2.33% | 2.07% | 5.9% |
